# Test results: the supplement of paper PMC11634586
# Where a name gives a salt, the structure may show the parent alone. A number with no mark means an inactive call.
# System: NCI-H1688
# Test: inhibition of cell viability relative to untreated control (fraction); higher = stronger growth inhibition, active = 0.5 or more
# Conditions: 30 µM; 24 h
# Procedure, shortened: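 After seeding at 3 × 10^3 cells/well in 96-well plates and a 24 h wait, NCI-H1688 small cell lung cancer cells received a natural compound library (TargetMol) at 30 µM for 24 h, kept at 37°C with 5% CO2. Triplicate readings of Cell Counting Kit-8 absorbance at 450 nm measured viability. Each value is the inhibition of cell viability as a fraction, derived from viability normalised to untreated cells.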
row,Structure (SMILES),inhibition of cell viability
1,C[C@@H]1C(=O)O[C@H]2C[C@@]34[C@H]5C[C@@H](C(C)(C)C)[C@]36[C@@H](OC(=O)[C@@H]6O)O[C@@]4(C(=O)O5)[C@]21O [Ginkgolide A],-0.028
2,C[C@@H]1CC[C@]2(C(=O)O[C@@H]3O[C@H](CO)[C@@H](O)[C@H](O)[C@H]3O)CC[C@]3(C)C(=CC[C@@H]4[C@@]5(C)CC[C@H](O)[C@@](C)(CO)[C@@H]5CC[C@]43C)[C@@H]2[C@]1(C)O [Pedunculoside],0.134
3,O=c1c2ccccc2oc2ccccc12 [Xanthone],-0.129
4,O=C(O)c1cc(O)c(O)c(O)c1 [Gallic acid],0.44
5,COc1cc(O)c2c(c1)C(=O)c1cc(C)cc(O)c1C2=O [Rheochrysidin],0.0809
6,CC1=CC(=O)CC(C)(C)C1=O [Ketoisophorone],-0.175
7,O=C(O)[C@@H](O)[C@H](O)[C@H](O)[C@@H](O)C(=O)O [Mucic Acid],0.0761
8,C[N+](C)(C)CC(O)CC(=O)[O-] (stereo not drawn) [L(-)-Carnitine],0.123
9,CC1(C)C(O[C@@H]2OC[C@@H](O)[C@H](O)[C@H]2O)CC[C@]23CC24CC[C@]2(C)[C@@H]([C@@]5(C)CC[C@@H](C(C)(C)O)O5)[C@H](O)C[C@@]2(C)C4C[C@@H](O[C@@H]2O[C@H](CO)[C@@H](O)[C@H](O)[C@H]2O)C13 (some centres not stated) [Astragaloside IV],-0.0383
10,CC(=O)OC/C=C(C)/C=C/C=C(C)/C=C/C1=C(C)CCCC1(C)C [Retinyl acetate],-0.265
11,CC1(C)CC[C@]2(C(=O)O)CC[C@]3(C)C(=CC[C@@H]4[C@@]5(C)CCC(=O)C(C)(C)[C@@H]5CC[C@]43C)[C@@H]2C1 [Oleanonic Acid],0.342
12,COc1ccc(-c2cc(=O)c3c(OC)c(OC)c(OC)c(OC)c3o2)cc1 [Tangeretin],0.299
13,Cc1c(C(=O)NCCO)[n+]([O-])c2ccccc2[n+]1[O-] [Olaquindox],0.00372
14,CC(=O)c1ccc(O)c(C(=O)O)c1 [5-Acetylsalicylic acid],0.0598
15,O=c1cc(-c2ccccc2)oc2cc(O)c(O)c(O)c12 [Baicalein],0.728 (active)
16,CC1(C)[C@@H](O[C@H]2O[C@H](C(=O)O)[C@@H](O)[C@H](O)[C@H]2O[C@@H]2O[C@H](C(=O)O)[C@@H](O)[C@H](O)[C@H]2O)CC[C@]2(C)[C@H]3C(=O)C=C4[C@@H]5C[C@@](C)(C(=O)O)CC[C@]5(C)CC[C@@]4(C)[C@]3(C)CC[C@@H]12 [Monoammonium glycyrrhizinate],0.346
17,O=c1ccc2ccc(O)c(O)c2o1 [Daphnetin],-0.0337
18,O=C(/C=C/c1ccc(O)c(O)c1)O[C@H](Cc1ccc(O)c(O)c1)C(=O)O [Rosmarinic acid],0.0726
19,O[C@H]1[C@H](O)[C@@H](O)[C@H](O)[C@@H](O)[C@H]1O [Inositol],-0.137
20,C[C@]12CC[C@@H]3c4ccc(O)cc4CC[C@H]3[C@@H]1CCC2=O [Aquacrine],0.0269
21,COC(=O)C1=CO[C@@H](O)[C@@H]2C(CO)=CC[C@H]12 [Genipin],0.135
22,O=C(O)CCC(=O)O [Succinic acid],0.0297
23,NCCC[C@H](N)C(=O)O [L-Ornithine],-0.0432
24,COC(=O)C1=CO[C@@H](O[C@@H]2O[C@H](CO)[C@@H](O)[C@H](O)[C@H]2O)[C@@H]2C(CO)=CC[C@H]12 [Geniposide],0.00243
25,COc1ccc2cc1Oc1ccc(cc1)C[C@H]1c3cc(c(OC)cc3CCN1C)Oc1c(O)c(OC)cc3c1[C@H](C2)N(C)CC3 [Fangchinoline],0.969 (active)
26,Cn1c(=O)c2c(ncn2CC(=O)O)n(C)c1=O [Theophylline-7-acetic acid],-0.159

row,Structure (SMILES),inhibition of cell viability
1,OC[C@@H](O)[C@@H](O)[C@H](O)[C@@H](O)CO [D-Sorbitol],-0.224
2,C=CCc1ccc(O)c(-c2cc(CC=C)ccc2O)c1 [Magnolol],-0.288
3,COc1c(O)cc(O)c2c(=O)cc(-c3ccccc3)oc12 [Wogonin],-0.0139
4,Oc1cc(O)c2c(c1)O[C@H](c1ccc(O)c(O)c1)[C@@H](O)C2 [Cianidanol],0.298
5,CC[C@H]1OC(=O)[C@H](C)[C@@H](O[C@H]2C[C@@](C)(OC)[C@@H](O)[C@H](C)O2)[C@H](C)[C@@H](O[C@@H]2O[C@H](C)C[C@H](N(C)C)[C@H]2O)[C@](C)(O)C[C@@H](C)[C@@H]2N[C@@H](COCCOC)O[C@H]([C@H]2C)[C@]1(C)O [Dirithromycin],0.0389
6,COc1cc2c(=O)c(-c3ccc(O)cc3)coc2cc1O[C@@H]1O[C@H](CO)[C@@H](O)[C@H](O)[C@H]1O [Glycitin],0.491
7,C[C@]12CCC(=O)C=C1CC[C@@H]1[C@@H]2[C@@H](O)C[C@@]2(C)[C@H]1CC[C@]2(O)C(=O)CO [Hydrocortisone],0.0716
8,C=C1CC[C@H]2O[C@]2(C)CC[C@@H]2[C@@H]1CC2(C)C [Caryophyllene oxide],-0.0678
9,O=C(O)c1cc(O)c2c(c1)[C@H]([C@H]1c3cc(C(=O)O)cc(O)c3C(=O)c3c(O[C@@H]4O[C@H](CO)[C@@H](O)[C@H](O)[C@H]4O)cccc31)c1cccc(O[C@@H]3O[C@H](CO)[C@@H](O)[C@H](O)[C@H]3O)c1C2=O [Sennoside A],0.0197
10,CCCCCCCCCC[C@H](C(=O)O)[C@]1(C(=O)O)CCC(=O)O1 [Spiculisporic Acid],0.104
11,O=C(O)CCCCCCCC(O)C(O)CCCCCCO (configuration not stated) [Aleuritic Acid],-0.54
12,"c1ccc2c(Cc3c[nH]c4ccccc34)c[nH]c2c1 [3,3'-Diindolylmethane]",0.12
13,COc1ccc([C@@H]2CC(=O)c3c(O)cc(O[C@@H]4O[C@H](CO[C@@H]5O[C@@H](C)[C@H](O)[C@@H](O)[C@H]5O)[C@@H](O)[C@H](O)[C@H]4O)cc3O2)cc1O [Hesperidin],0.0198
14,CC[C@H](C)[C@H](N)C1=N[C@H](C(=O)N[C@@H](CC(C)C)C(=O)N[C@H](CCC(=O)O)C(=O)N[C@H](C(=O)N[C@H]2CCCCNC(=O)[C@H](CC(N)=O)NC(=O)[C@@H](CC(=O)O)NC(=O)[C@H](Cc3cnc[nH]3)NC(=O)[C@@H](Cc3ccccc3)NC(=O)[C@H]([C@@H](C)CC)NC(=O)[C@@H](CCCN)NC2=O)[C@@H](C)CC)CS1 [Bacitracin],-0.0913
15,Cc1nc(C)c(C)nc1C [Ligustrazine hydrochloride],-0.157
16,CC(C)=C1C/C=C(\C)CC/C=C(\C)CC1=O [Germacrone],0.245
17,C[C@@H]1O[C@@H](O[C@H]2[C@H](Oc3cc(O)c(C(=O)CCc4ccc(O)cc4)c(O)c3)O[C@H](CO)[C@@H](O)[C@@H]2O)[C@H](O)[C@H](O)[C@H]1O [Naringin dihydrochalcone],-0.031
18,C[C@@H]1O[C@@H](O[C@H]2[C@H](Oc3cc(O)c4c(c3)O[C@H](c3ccc(O)cc3)CC4=O)O[C@H](CO)[C@@H](O)[C@@H]2O)[C@H](O)[C@H](O)[C@H]1O [Naringin],0.06
19,CN[C@@H]1[C@H](O[C@H]2[C@H](O[C@H]3[C@H](O)[C@@H](O)[C@H](N=C(N)N)[C@@H](O)[C@@H]3N=C(N)N)O[C@@H](C)[C@]2(O)C=O)O[C@@H](CO)[C@H](O)[C@H]1O [Streptomycin sulfate],-0.138
20,CC(C)=CCC[C@](C)(O[C@@H]1O[C@H](CO[C@@H]2O[C@H](CO)[C@@H](O)[C@H](O)[C@H]2O)[C@@H](O)[C@H](O)[C@H]1O)[C@H]1CC[C@]2(C)[C@@H]1[C@H](O)C[C@@H]1[C@@]3(C)CC[C@H](O[C@@H]4O[C@H](CO)[C@@H](O)[C@H](O)[C@H]4O[C@@H]4O[C@H](CO)[C@@H](O)[C@H](O)[C@H]4O)C(C)(C)[C@@H]3CC[C@]12C [Ginsenoside Rb1],-0.0384
21,CC(=O)O[C@H]1C[C@@]2(C)[C@@H](C[C@@H](O)[C@H]3[C@@]4(C)CC[C@@H](O)[C@@H](C)[C@@H]4CC[C@@]32C)/C1=C(\CCC=C(C)C)C(=O)O [Fusidine],-0.0194
22,CC[C@H](C)C(=O)O[C@H]1CCC=C2C=C[C@H](C)[C@H](CC[C@@H]3C[C@@H](O)CC(=O)O3)[C@H]21 [Mevastatin],0.86 (active)
23,C1CCN2C[C@@H]3C[C@@H](CN4CCCC[C@@H]34)[C@H]2C1 [(-)-Sparteine sulfate pentahydrate],0.237
24,Nc1ncnc2c1ncn2[C@@H]1O[C@H](CO)C[C@H]1O [Cordycepin],-0.154
25,Cn1c(=O)c2nc[nH]c2n(C)c1=O [Theophylline],-0.0544
26,CC[C@H]1OC(=O)[C@H](C)[C@@H](O[C@H]2C[C@@](C)(OC)[C@@H](O)[C@H](C)O2)[C@H](C)[C@@H](O[C@@H]2O[C@H](C)C[C@H](N(C)C)[C@H]2O)[C@](C)(O)C[C@@H](C)CN(C)[C@H](C)[C@@H](O)[C@]1(C)O [Azithromycin dihydrate],0.037
